# Measurements from the supplement of paper PMC9023506.
# Counter-ions that a name gives are not always drawn.
# System: Danio rerio larvae (5 dpf)
# Test: excitability to 1-s acoustic pulses, difference vs DMSO (percentage points (treated minus DMSO)); higher = more of the behaviour than the DMSO vehicle control
# Details: 10 µM; exposure time: 3 h pre-incubation + 3 h imaging
# Protocol: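 5-dpf wild-type zebrafish larvae were imaged in 96-well plates. They were treated with 190 Tocris FDA-approved drugs at 10 µM (1 µl/ml DMSO) for 3 h before and 3 h during imaging at 28.5 °C, 48 larvae per drug. Automated image analysis gave % time moving and optomotor responses. Values are drug group mean minus DMSO vehicle mean (n=844), in percentage points, for 10 behaviours.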
row,SMILES,excitability to 1-s acoustic pulses
1,Cc1cccc([C@H](C)c2c[nH]cn2)c1C [Dexmedetomidine hydrochloride],8.78
2,C=C1C[C@@H]2[C@H](CC[C@]3(C)C(=O)CC[C@@H]23)[C@@]2(C)C=CC(=O)C=C12 [Exemestane],11.5
3,CC[C@@H](C(N)=O)N1CCCC1=O [Levetiracetam],1.84
4,CC(C)C[C@H]1C(=O)N2CCC[C@H]2[C@]2(O)O[C@](NC(=O)[C@@H]3C=C4c5cccc6[nH]c(Br)c(c56)C[C@H]4N(C)C3)(C(C)C)C(=O)N12 [Bromocriptine mesylate],17.6
5,CCN(C)C(=O)Oc1cccc([C@H](C)N(C)C)c1 [Rivastigmine tartrate],2.04
6,O=c1[nH]c2ccccc2n1C1CCN(CCCC(c2ccc(F)cc2)c2ccc(F)cc2)CC1 [Pimozide],-3.54
7,COc1cc2c(cc1OC)C1CC(=O)C(CC(C)C)CN1CC2 (configuration not stated) [Tetrabenazine],21.7
8,COc1ccc(C(CN(C)C)C2(O)CCCCC2)cc1 (configuration not stated) [Venlafaxine hydrochloride],8.33
9,N[C@@H]1C[C@H]1c1ccccc1 [Tranylcypromine hydrochloride],0.887
10,C=CCN1C[C@H](C(=O)N(CCCN(C)C)C(=O)NCC)C[C@@H]2c3cccc4[nH]cc(c34)C[C@H]21 [Cabergoline],10
11,CN1C[C@H](C(=O)N[C@]2(C)O[C@@]3(O)[C@@H]4CCCN4C(=O)[C@H](Cc4ccccc4)N3C2=O)C[C@@H]2c3cccc4[nH]cc(c34)C[C@H]21 [Dihydroergotamine mesylate],1.17
12,CC(O)(CS(=O)(=O)c1ccc(F)cc1)C(=O)Nc1ccc(C#N)c(C(F)(F)F)c1 (configuration not stated) [Bicalutamide],3.69
